High-throughput results (PubChem)
Most compounds without a hit are left out; they make up all but 0.13% or so of the library.
GLA spleen mod: alpha-galactosidase A (human) modulation; P06280; human spleen homogenate, 4MU-alpha-Gal fluorescence, 40 min; Potency, µM (top dose mostly 80 µM), actives largely listed as inhibitors; 0.008% of 240,000 active
Target sequence (P06280 32-429 limits assumed): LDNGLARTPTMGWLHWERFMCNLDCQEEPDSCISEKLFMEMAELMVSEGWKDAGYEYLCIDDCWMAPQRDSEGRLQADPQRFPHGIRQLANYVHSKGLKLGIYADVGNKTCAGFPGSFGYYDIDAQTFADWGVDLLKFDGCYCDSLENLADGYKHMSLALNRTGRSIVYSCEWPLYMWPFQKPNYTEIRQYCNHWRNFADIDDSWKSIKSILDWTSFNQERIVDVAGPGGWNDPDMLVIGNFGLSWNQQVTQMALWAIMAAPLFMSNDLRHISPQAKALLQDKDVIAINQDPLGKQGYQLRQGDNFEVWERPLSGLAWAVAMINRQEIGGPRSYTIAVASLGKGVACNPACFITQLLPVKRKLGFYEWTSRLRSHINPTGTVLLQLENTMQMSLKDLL
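Fluorogenic readout (Ex 365/Em 440 nm) of 4-methylumbelliferone released from 1 mM 4-MU-alpha-galactoside by spleen homogenate, 40 min at 37C, pH 5.0. Data normalized to no-enzyme and enzyme controls; Hill-equation AC50 from compound titrations.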
GLA inh pH 4.5: inhibitors of human alpha-galactosidase A at pH 4.5; P06280; purified enzyme, 4-MU-alpha-Gal fluorescence, pH 4.5; activity change, negative = inhibition, % at 105 µM; 230,000 tested, under 10 active
IL-2 act: activators of IL-2 | activation, % (series mostly up to about 46 µM) | 0.065% of 360,000 active | AID 652025 | IL-2 activation reporter assay, cell-based qHTS; stimulated with anti-CD3/CD4/CD28 beads; in transgenic mouse T cells; in the data active = activation above about 50%; inconclusive = mostly about 30% to 49%
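Quantitative HTS in unstimulated transgenic mouse T cells, with memory T cells as non-tolerant control and PMA/ionomycin as tolerance-bypass control. Compound pretreatment lasted 60 minutes before 18 h bead stimulation; EGFP/DsRed fluorescence read.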
a7 integrin act: integrin-mediated muscular dystrophy alleviation activation; AID 624291; 0.064% of 350,000 active; Potency, µM (top dose mostly 38.3 µM), hits mostly activators; alpha7betagal myoblasts, beta-gal FDG fluorescence, 48 h; also: nearly all actives have a fitted effect of over 60% in size
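alpha7betagal+/- myoblasts (passage 13, 250/well) treated 48 h at 37C with compounds at 1:260 dilution of DMSO stock. Lysed, then beta-galactosidase activity read as FDG fluorescence (ex 480/em 540) after 30 min, with pre-read for autofluorescence.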
Hits are given with their value; 0 = inactive; ? = inconclusive; - = no result given. Unless noted, calls follow the shape of the dose curve; as a rule, active = well fitted curve in the direction sought with a large enough effect; inconclusive = small, poorly fitted or top-dose-only effect, or another doubt; inactive = no such curve, though single readings can be large; an effect the other way counts as inactive or inconclusive.

SMILES	GLA spleen mod	GLA inh pH 4.5	IL-2 act	a7 integrin act
CCCCCNC(=O)C(C#N)c1nc2ccccc2nc1N1CCCC1 (centres undefined)	0	0	150	0
CCOC(=O)NCCOc1ccc(Oc2ccccc2)cc1	0	-	-	-
CCCCS(=O)(=O)N1CCCC(C(=O)NCCc2ccccc2)C1 (centres undefined)	-	-	0	7.1µM
CC(=O)Nc1ccc(SCCN2CCN(CC(C)C)CCC2=O)cc1	0	-	-	-
O=[N+]([O-])c1ccc(N2CCN(S(=O)(=O)c3ccccc3)CC2)cc1NCC1CCCO1 (centres undefined)	0	0	0	0
Cc1nnc(-c2cnn(C)c2N)n1Cc1ccc(Cl)cc1	0	0	0	0
OC[C@@H]1O[C@@H](Oc2ccc(O)cc2)[C@H](O)[C@@H](O)[C@@H]1O	0	-	-	-
CSCC[C@@H]1NC(=O)[C@@H](NC(=O)[C@H](CCCNC(=N)N)NC(=O)[C@H](CC(C)C)NC(=O)[C@H](CCSC)NC(=O)[C@H](CC(=O)O)NC(=O)[C@H](Cc2ccccc2)NC(=O)[C@@H](N)CC(=O)O)CSSC[C@@H](C(=O)N[C@@H](Cc2c[nH]c3ccccc23)C(=O)N[C@@H](CCC(N)=O)C(=O)N[C@@H](Cc2ccc(O)cc2)C(=O)O)NC(=O)[C@@H]2CCCN2C(=O)[C@H](CCCNC(=N)N)NC(=O)[C@H](Cc2ccccc2)NC(=O)[C@H](C(C)C)NC(=O)[C@H](CCCNC(=N)N)NC(=O)CNC(=O)[C@H](CC(C)C)NC1=O	0	-	-	-
CC1CCN(S(=O)(=O)c2ccc(S(=O)(=O)N3CCCC3)cc2)CC1	-	-	0	8.9µM
CCCCCCCCCCCCCCCCOCC(COP(=O)([O-])OCC[N+](C)(C)C)OC (centres undefined)	0	0	-	-
CCCCc1nc2ccccc2c(NC(=O)CNC(C)(C)C)c1CCC	0	0	0	0
COc1cccc(/C=N/NC(=O)c2nnn(-c3nonc3N)c2CN(C)c2ccccc2)c1	-	-	0	0
COc1cc([C@@H]2c3cc4c(cc3C(OC3OC5COC(C)OC5C(O)C3O)C3COC(=O)[C@@H]32)OCO4)cc(OC)c1O (some centres undefined)	0	0	-	-
CCCC[C@@H](C)/C=C(C)/C=C(\C)C(=O)NC1=C[C@@](O)(/C=C/C=C/C=C/C(=O)NC2=C(O)CCC2=O)[C@@H]2O[C@@H]2C1=O	0	-	-	-
Cc1cccc2c(N=Nc3ccccc3)c(O)[nH]c12	-	-	257	0
Nc1nccc(-c2ccc(-n3cnc4ccccc43)cc2)n1	0	0	0	11µM
COc1c(C2=CC(=O)N(C)C2=O)c2c(n1C)C(=O)c1ccccc1C2=O	0	0	-	-
COc1cc(NC(=O)CN(C)S(=O)(=O)c2ccc3c(c2)CC(C)N3C(C)=O)cc(OC)c1OC (centres undefined)	-	-	0	10µM
O=C(c1ccccc1)N1CCCN(c2nccc(C(F)(F)F)n2)CC1	0	0	0	0
C/C(=N\OCC(=O)OC(C)C(=O)Nc1ccc(C(N)=O)cc1)c1ccc2c(c1)OCO2 (centres undefined)	-	-	0	4.5µM
O=C(COC(=O)C1(c2ccccc2F)CCCC1)NCc1ccc2c(c1)OCO2	0	0	65	0
CCC(=O)Nc1nonc1-c1nc2ccccc2n1CCC(C)C	0	0	0	0
Oc1ccc2ccccc2c1/C=N/Nc1nnc(-c2ncc[nH]2)c2ccccc12	0	0	56	0
CCCCc1nc2ccccc2c(N)c1CCC (tested in a mixture with another compound)	0	0	0	11µM
CC[n+]1ccc(/C=C/c2c[nH]c3ccccc23)cc1	-	-	211	0
SMILES	GLA spleen mod	GLA inh pH 4.5	IL-2 act	a7 integrin act
C/C1=C\[C@@H](O)C(C(C)C)C(OC(=O)c2ccc(O)cc2)C/C(C)=C/CC1 (some centres undefined)	0	-	-	-
N#CC(C(=O)NCCc1ccccc1)c1nc2ccccc2nc1N1CCCCC1 (centres undefined)	0	0	0	0
CC(C)(C)C(=O)/C=c1\s/c(=C\c2ccc(-c3ccc([N+](=O)[O-])cc3)o2)c(=O)n1CC(=O)NC(N)=O	0	0	164	0
Cc1cccn2c(=O)c3cc(C(=O)NC4CCCCC4)c(=N)n(Cc4ccc(F)cc4)c3nc12	-	-	154	0
CC(C)c1onc(-c2c(Cl)cccc2Cl)c1COc1ccc(/C=C/c2cccc(C(=O)O)c2)c(Cl)c1	0	-	-	-
CCN(CC)c1ccc2cc(C(=O)NNC(=O)c3ccc(S(=O)(=O)N4CCCCC4)cc3)c(=O)oc2c1	0	0	59	0
COc1ccc(-c2csc(Nc3ccccc3)[n+]2Cc2ccccc2)cc1	0	0	0	0
O=C(COc1cc2oc(=O)c3c(c2cc1Cl)CCCC3)NCC1CCC(C(=O)O)CC1 (centres undefined)	-	-	0	7.1µM
CC(=O)Nc1nonc1-c1nc2ccccc2n1CCC(C)C	0	0	0	11µM
CCCS(=O)(=O)N1CCCC(C(=O)c2cccc(Cl)c2)C1 (centres undefined)	0	0	0	6.3µM
CC[C@@H](C)[C@H](NS(=O)(=O)c1cccc2ccccc12)C(=O)N[C@H](C=O)Cc1c[nH]c2ccccc12	0	-	-	-
CN(C)c1ccc(/C=N/NC(=O)c2cnc3ccccc3c2)cc1	0	0	170	0
O=C(COc1cc2oc(=O)c3c(c2cc1Cl)CCC3)NCC1CCC(C(=O)O)CC1 (centres undefined)	-	-	0	?
COc1ccc(-c2cc(C3C4C=CCC(C)C4C(=O)N3Cc3ccccc3)ccc2F)cc1OC (centres undefined)	0	-	-	-
CN1C(=CC=C2C=C(I)C(=O)C(I)=C2)C(C)(C)c2ccccc21	0	0	0	0
Cc1ccc(N2C(=O)c3cccc4c(N)ccc(c34)C2=O)c2cccnc12	0	0	317	0
CCCN1C2CCCC1CC(NC(=O)c1cccc([N+](=O)[O-])c1)C2 (centres undefined)	-	-	0	10µM
COc1cccc(-c2nnc3n2N=C(c2ccc(OC)cc2OC)CS3)c1	0	-	-	-
O=C(Nc1ccc(S(=O)(=O)Nc2nccs2)cc1)c1ccccc1OC(F)F	-	-	0	10µM
Cc1cc(/C=C2/NC(=O)NC2=O)c(C)n1-c1ccccn1	0	0	0	0
CN(C)S(=O)(=O)c1cccc(C(=O)Nc2ccc3c(c2)CCC3)c1	-	-	0	2.8µM
O=c1[nH]nc(N=Nc2c(O)[nH]c3ccc(F)cc23)c(=O)[nH]1	-	-	0	0
Cc1ccc(-c2csc(Nc3ccc(C(=O)O)cc3)[n+]2Cc2ccccc2)cc1	0	0	0	8.9µM
ClCCCl	0	-	-	-
COc1cc2c(cc1NC(=O)Cc1ccc(C)cc1)oc1ccccc12	0	0	0	1.1µM
SMILES	GLA spleen mod	GLA inh pH 4.5	IL-2 act	a7 integrin act
CN1/C(=C\C=C2/C(=O)Oc3ccccc3C2=O)C(C)(C)c2ccccc21	0	0	80	0
COc1ccc(SCC(Cc2ccccc2)N2CCN(CC(C)C)CCC2=O)cc1 (centres undefined)	0	-	-	-
O=C(COC(=O)Cn1cnc2ccccc21)Nc1cccc([N+](=O)[O-])c1	0	0	0	11µM
Cc1ccc(-n2c(C)cc(/C=C3\NC(=O)NC3=O)c2C)c(C)c1	0	0	67	0
CC1(C)OCC(CSC2=C(SCC3COC(C)(C)O3)C(=O)c3ncccc3C2=O)O1 (centres undefined)	0	0	-	-
Cc1cccn2c(=O)c3cc(S(=O)(=O)c4ccc(F)cc4)c(=N)n(Cc4ccco4)c3nc12	0	0	56	0
NC1=Nc2cccc3cccc1c23	0	0	0	7.9µM
O=[N+]([O-])c1ccc(N2CCN(c3ccccc3F)CC2)nc1	-	-	0	5.6µM
COc1cc(=O)n(C)c2ccccc12	0	0	0	2.2µM
O=C1OC(c2cc(I)c(O)c(I)c2)(c2cc(I)c(O)c(I)c2)c2ccccc21	0	0	-	-
C(=N\NC1=Nc2cccc3cccc1c23)/c1cccnc1	0	0	0	0
CN(Cc1c(C(=O)N/N=C/c2cccc(F)c2)nnn1-c1nonc1N)c1ccccc1	-	-	0	5.6µM
O=[N+]([O-])c1ccc2c(c1)S(=O)(=O)C=C2	0	-	-	-
CC(C)n1c(O)c(N=Nc2ccc(Cl)nn2)c2ccccc21	0	0	88	0
O=C1C=CC2=C3c4cc(O)c(O)cc4C[C@@]3(O)COC2=C1	0	0	-	-
